# AMA1 RON2 block: AMA1-RON2 (P. falciparum) interaction inhibition; AlphaScreen AMA1-biotinylated RON2 peptide binding; actives 0.2% (n = 360,000); AID 720542; Potency, µM (series often up to 58.2 µM), most hits filed as inhibitors; note: nearly all actives have a fitted effect of over 45% in size
#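 AMA1 (3D7) with his tag at 25 nM final met compounds first, then biotinylated RON2 peptide at 25 nM; detection used donor plus acceptor beads, 10 µg/mL apiece, read by AlphaScreen after 30 min at room temperature.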
# Pf growth 96h: P. falciparum growth inhibition at 96 hours; P. falciparum luciferase reporter growth, 96 h; Potency, µM (top dose mostly 28.7 µM), hits mostly inhibitors; actives 6.9% (n = 320,000)
#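 Delayed-death screen, second-generation endpoint: infected erythrocytes, 2% hematocrit, 0.05% parasitemia final; 96 hours at 37 C, 5% CO2; luciferase detection reagent; luminescence decrease equals reduced growth.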
# Pf growth 48h: inhibits P. falciparum growth in the first generation, 48 h; P. falciparum luciferase growth in erythrocytes, 48 h; Potency, µM (top dose mostly 28.7 µM), actives largely listed as inhibitors; actives 5.9% (n = 310,000); AID 504832
#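 Luminescence readout; reporter = integrated firefly luciferase in P. falciparum. RBC culture at 2% hematocrit, 0.1% parasitemia final, 37 C/5% CO2; decreased signal taken as growth inhibition.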
# HCV inh: inhibitors of hepatitis C virus infection; Huh7.5.1 HCVcc-Cre infection, luciferase reporter, 44 h; Potency, µM (highest dose often 41.8 µM), actives largely listed as inhibitors; actives 3.4% (n = 340,000); AID 651820
#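 Seed cells (1,000/well) for 4 h; treat with compound and infect with HCVcc-Cre, moi about 0.5. Incubate 44 h, then detect luciferase activity.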
# Hits are given with their value; – = inactive; ? = inconclusive; · = no result given; ! = not active in a repeat; [ ] = dose if it differs, or a comment. In the library only some 11% were active in any assay of this set; here they are far more common. Calls come from the whole dose curve; as a rule, active = well fitted curve in the direction sought with a large enough effect; inconclusive = small, poorly fitted or top-dose-only effect, or another doubt; inactive = no such curve, though single readings can be large; an effect the other way counts as inactive or inconclusive.
SMILES,AMA1 RON2 block,Pf growth 96h,Pf growth 48h,HCV inh
O=c1c(NCCc2ccccc2)c(-c2ccccc2)c1=O,–,–,2.1µM,–
Cc1ccc(NC(=O)c2ccccc2NS(=O)(=O)c2ccc(Cl)s2)cc1S(=O)(=O)N1CCOCC1,–,?,12µM,?
COC(=O)Cc1c[nH]c2cccc(OCC(O)CN(Cc3ccc([N+](=O)[O-])cc3)C(C)(C)C)c12 (stereo unspecified),?,3.29µM,9.28µM,–
Cc1cccc(OC(C)C(=O)Nc2ccc(S(=O)(=O)N3CCCC3)cc2)c1 (stereo unspecified),–,10µM,?,–
CC(C)(CC(=O)OCC(=O)Nc1ccccc1F)CC1=NS(=O)(=O)c2ccccc2N1,–,12µM,?,–
C[C@H](CO)N1C[C@H](C)[C@@H](CN(C)S(C)(=O)=O)Oc2ccc(NC(=O)c3ccncc3)cc2C1=O,–,·,·,–
NC(=O)CC(NC(=O)Cc1cccc2ccccc12)c1ccc(NC2CCCC2)c([N+](=O)[O-])c1 (stereo unspecified),–,·,·,–
COc1ccc(C(=O)N2CCC(C)(C(=O)NS(=O)(=O)C3CC3)C2)c(OC)c1 (stereo unspecified),–,·,·,·
Cn1cc(C(=O)c2ccc(Cl)cc2Cl)cc1C(=O)N/N=C(\N)COc1cccc(C(F)(F)F)c1,–,·,?,?
CCOC(=O)C1=CCN(S(=O)(=O)c2ccc(F)cc2)C1c1ccc(F)cc1 (stereo unspecified),–,·,·,·
COCCNC(=S)N/N=C(\C)c1ccccc1O,–,?,2.9µM,?
COc1ccc(Cl)cc1NC(=O)CSc1nnc(Cc2cccn2C)n1-c1ccc(F)cc1,–,?,13µM,?
COc1cc(/C=N/Nc2nc(=O)[nH]nc2C)cc([N+](=O)[O-])c1O,–,0.66µM,1.2µM,–
O=C(NCc1ccc(Cl)cc1)C1CCN(C(=O)Cc2ccccc2)CC1,–,12µM,–,–
COc1cc(-c2c(C#N)c(N)nc(SCc3ccncc3)c2C#N)cc(OC)c1OC,–,?,13µM,–
CC(C)C(=O)N1CCC(CN=Cc2c(O)n(C3CCCCC3)c(=O)n(C3CCCCC3)c2=O)CC1,–,–,1.5µM,?
O=C(Nc1ccc(N2CCCCC2)cc1)c1ccc([N+](=O)[O-])o1,–,?,–,?
Cc1csc(NC(=O)c2cn3ccccc3n2)n1,–,–,–,–
CN(C(=O)c1c(O)c2ccccc2n(C)c1=O)c1ccccc1,·,–,–,·
CCN(CCNC(=O)C1CCN(S(C)(=O)=O)CC1)c1ccccc1,–,4.7µM,–,–
NC(=O)c1ccc(NC(=O)CN2CCN(C(=O)c3ccco3)CC2)cc1,–,2.33µM,–,–
CCOc1cc(CNn2cnnc2)cc(Cl)c1OCC(=O)NC(C)(C)C,–,–,–,–
CCN1CCN(S(=O)(=O)c2ccc(Cl)c(C(=O)N(C)C(c3ccccc3)c3ccccc3)c2)CC1,–,13.1µM,9.28µM,?
CC(=O)C(c1ccccc1)C(c1ccccc1)C(C)[N+](=O)[O-] (stereo unspecified),–,–,?,–
Cc1ccc(N2CC(C(N)=O)CC2=O)cc1 (stereo unspecified),–,–[5.75 µM],–,–
SMILES,AMA1 RON2 block,Pf growth 96h,Pf growth 48h,HCV inh
CCNC(=O)c1cc2c(=O)n3cccc(C)c3nc2n(CCc2ccccc2)c1=N,–,·,1.7µM,?
Cc1ccc(-n2c(O)c(/C=N/Nc3ccc(S(=O)(=O)N4CCOCC4)cc3[N+](=O)[O-])c3ccccc3c2=O)c(C)c1,–,2.9µM,10µM,11µM
COc1ccccc1NC(=O)COC(=O)CC(C)(C)CC1=NS(=O)(=O)c2ccccc2N1,–,?,?,?
O=C1C2CC=CCC2C(=O)N1c1ccc(NCCc2ccc(Cl)cc2)c([N+](=O)[O-])c1 (stereo unspecified),–,–,–,–
CCc1nc(SCC(=O)N2CCCC2)c2c(=O)n(C)c(=O)n(C)c2n1,–,–,–,·
CCCCC1(CO)C(=O)N(c2ccccc2)N(c2ccccc2)C1=O,–,–,–,–
CCOP(=O)(OCC)C(NC(=O)Nc1ccc(C)c(Cl)c1)c1ccccc1 (stereo unspecified),–,14.7µM,?,–
C#CCNC(=O)C1=C[C@H](c2csc3ccccc23)C[C@H](OCCCCO)O1,–,?,?,–
CC(C)(C)NC(=O)CSc1nnc(-c2ccccc2)c(-c2ccccc2)n1,–,–,–,–
CN(C)C(=O)CCc1ccc2c3c([nH]c2c1)[C@]1(CCC2CCCC2)[C@@H](C(=O)N2CCOCC2)C[C@H](CC(=O)NCc2cccc(C(F)(F)F)c2)C(=O)N1CC3,–,·,·,25.1µM
Cc1ccc(S(=O)(=O)N2CCCC2C(=O)Nc2ccc(O)cc2)cc1 (stereo unspecified),–,5.2µM,–,–
CC(CC(c1ccccc1)N1CCc2ccccc2C1)=NO (stereo unspecified),–,·,·,·
CCCCn1c(SCC(=O)NCc2ccccc2)nc2ccc(N3CCOCC3)cc2c1=O,–,–,11.7µM,–
CCCn1c(SCC(=O)NC2CCCC2)nnc1-c1cccnc1,–,–,–,–
CCCCCCn1c(COc2ccccc2F)nnc1SCC(=O)NC1CCS(=O)(=O)C1 (stereo unspecified),–[11.6 µM],·,·,–
CCCOc1ccc(NC(=O)c2cc3cc(C)ccc3[nH]2)cc1,–,12µM,–,–
O=C1c2ccccc2-n2c1nc1ccccc1c2=O,–,0.0037µM,0.33µM,–
O=C(CCCCCNC(=S)Nc1ccccc1)C[N+](=O)[O-],–,–,–,–
C=CCNc1nc(C(=O)OCC(=O)N(Cc2ccccc2)C(C)C)cs1,–,–,–,–
CN1CCN(c2ccc(NC(=O)c3ccc(-c4ccc(Br)cc4)o3)cc2)CC1,?,–,10µM,10µM
Cc1cccc(-c2nc(CCNC(=O)c3ccco3)cs2)c1,–,·,·,·
C=CCN1C[C@H](C)N([C@H](c2ccc(C(=O)N(CC)CC)cc2)c2cccc(OC)c2)C[C@H]1C,·,–,4.8µM,·
CCc1cc2c(=O)n3c(nc2s1)-c1[nH]c2ccc(OC)cc2c1CC3,–,2.94µM,–,–
COC(=O)[C@@H]1[C@@H]2C[C@H]3c4[nH]c5ccccc5c4CCN3C[C@@H]2CC[C@@H]1O,·,–,–,·
Nc1nc(SCC(=O)NCC2CCCO2)[nH]c(=O)c1NC(=O)c1ccco1 (stereo unspecified),–,–,–,–
SMILES,AMA1 RON2 block,Pf growth 96h,Pf growth 48h,HCV inh
CN(CC(=O)Nc1ccc(Cl)cc1)C(=O)CCc1nc2sc3c(c2c(=O)[nH]1)CCCC3,–,?,–,–[8.37 µM]
COc1cc(OC)c2c(c1C(CCN1CCOCC1)c1ccc(N(C)C)cc1)OC(=O)CC2c1ccc(N(C)C)cc1 (stereo unspecified),14µM,?,10µM,?
COc1ccc(-c2nn(CCC#N)cc2C(=O)NCc2ccccc2)cc1OC,–,12µM,–,–
COc1ccccc1NC(=O)c1cc(S(=O)(=O)NC2CCCC2)ccc1F,–,–,–,–
O=C(NCCS(=O)(=O)N1CCN(c2ccccc2)CC1)c1ccccc1F,–,–,–,–
Cc1ccc(N2CCN(c3ccc(C)cc3)C(CC(=O)O)C2=O)cc1 (stereo unspecified),–,?,11.7µM,–
O=C(c1cc2cc(Br)ccc2[nH]1)N1CCc2ccccc21,–,1.47µM,?,–
CCOP(=O)(OCC)C(NC(=O)Nc1ccc(Cl)c(Cl)c1)c1ccccc1 (stereo unspecified),–[2.32 µM],?,–,–
CCCn1c(SCC(=O)Nc2ccc3c(c2)OCO3)nc2c1c(=O)n(C)c(=O)n2C,–,10µM,–,?
CCN(CC)c1ccc(NC(=O)CN2CCN(CC(=O)Nc3ccccc3OC)CC2)cc1,?,–,–,?

# Compound activity (PubChem BioAssay)
